PubChem BioAssay AID1224855 (National Center for Advancing Translational Sciences (NCATS), 2016)
Records with an inconclusive call do not appear. Unmarked numbers belong to inactive results. Activity calls are given as the source filed them. Calls come from the whole dose curve; as a rule, active = well fitted inhibition curve with a large enough effect; inconclusive = small, poorly fitted or top-dose-only effect; inactive = no such curve, though single readings can be large or run the other way.

assay: Confirmation assay for measurement of the activity of small molecule inhibitors on Zika virus induced Caspase-3 activity in human iPSC derived neural progenitor cells (hNPCs); conditions: hNPC ZIKV-induced caspase-3/7, Caspase-Glo luminescence, 6 h; series mostly up to 46.1 µM; activity, negative = inhibition: at the top concentration
Summary of the method: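 Human iPSC-derived hNPCs were pretreated with compound for 1 h, then infected with ZIKV at 2 FFU/cell for 6 h at 37 C. Caspase-3/7 activity was read by Caspase-Glo 3/7 luminescence after 30 min at room temperature.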

SMILES | Potency | activity, negative = inhibition
Cc1cccc(/C=C/c2ccccc2)n1 | 8.69 µM (active) | –
CCCCCCCC/C=C/C(=O)O | – | -27%
CC[C@@]1(O)C[C@H](O[C@H]2C[C@H](N(C)C)[C@H](O[C@H]3C[C@H](O)[C@H](O[C@H]4CCC(=O)[C@H](C)O4)[C@H](C)O3)[C@H](C)O2)c2c(cc3c(c2O)C(=O)c2c(O)cccc2C3=O)[C@@H]1C(=O)OC | – | 65.4%
C[C@@H]1CCN(C(=O)CC#N)C[C@H]1N(C)c1ncnc2[nH]ccc12 | – | -11.3%
O=C1C[C@@H](c2ccc(O)cc2)Oc2cc(O)cc(O)c21 | 17.3 µM (active) | –
CN1CC(=O)N2C(Cc3c([nH]c4ccccc34)[C@H]2c2ccc3c(c2)OCO3)C1=O (some centres undefined) | – | 6.79%
COCCn1c2c([n+](Cc3cnccn3)c1C)C(=O)c1ccccc1C2=O | 6.15 µM (active) | –
O=C(O)[C@H](CC(=O)N1C[C@@H]2CCCC[C@H]2C1)Cc1ccccc1 | – | -27.9%
O=C(Nc1ccc(OC(F)(F)F)cc1)c1sccc1NCc1ccnc2ccccc12 | 6.15 µM (active) | –
N[C@H](CSC(c1ccccc1)(c1ccccc1)c1ccccc1)C(=O)O | – | 6.42%
Cc1c(NC(=O)c2ccc(C(C)(C)C)cc2)cccc1-c1cn(C)c(=O)c(Nc2ccc(C(=O)N3CCOCC3)cc2)n1 | – | 26.9%
CC(=O)Nc1ccc([C@H](C)C(=O)Nc2ncc(C(C)C)s2)cc1 | 17.3 µM (active) | –
Nc1ccc(N=Nc2ccccc2)c(N)n1 | 15.5 µM (active) | –
Cc1c(N)c(=O)n(-c2ccccc2)n1C | – | -16.4%
COc1cc2nc(N3CCN(C(=O)C4CCCO4)CC3)nc(N)c2cc1OC (centres undefined) | 9.75 µM (active) | –
O=C(Nc1ncc([N+](=O)[O-])s1)c1cccs1 | 1.23 µM (active) | –
CC=CC[C@@H](C)C(=O)[C@H]1C(=O)N[C@@H](C(C)C)C(=O)N(C)CC(=O)N(C)[C@@H](CC(C)C)C(=O)N[C@@H](C(C)C)C(=O)N(C)[C@@H](CC(C)C)C(=O)N[C@@H](C)C(=O)N[C@H](C)C(=O)N(C)[C@@H](CC(C)C)C(=O)N(C)[C@@H](CC(C)C)C(=O)N(C)[C@@H](C(C)C)C(=O)N1C | – | 33.5%

SMILES | Potency | activity, negative = inhibition
COc1ccc(NC(=O)/C=C/c2ccc(Cl)cc2)cc1 | 2.45 µM (active) | –
CN1CC(=O)N/C1=N/C(=O)Nc1cccc(Cl)c1 | 4.35 µM (active) | –
C[C@H](NC(=O)C(=O)Nc1ccccc1C(C)(C)C)C(=O)N[C@@H](CC(=O)O)C(=O)COc1c(F)c(F)cc(F)c1F | 0.245 µM (active) | –
O=C(O)c1cccc(-c2noc(-c3ccccc3F)n2)c1 | 1.73 µM (active) | –
Cc1ccc(C(=O)c2ccc(CC(=O)O)n2C)cc1 | – | -28.4%
CN(C)CCCSc1ccccc1NC(=O)/C=C/c1ccccc1 | 17.3 µM (active) | –
CC(=Cc1ccccc1)C=C1SC(=S)N(CC(=O)O)C1=O | 15.5 µM (active) | –
CNC1[C@H](O)C(O[C@@H]2C(O)C(O[C@H]3O[C@H]([C@@H](C)NC)CC[C@H]3N)[C@@H](N)C[C@H]2N)OC[C@]1(C)O (some centres undefined) | – | 3.84%
O=C(O)Cc1ccc(-c2ccccc2)cc1 | – | -18.7%
O=C(/C=C/c1ccc(O)cc1)c1ccc(O)cc1O | 1.73 µM (active) | –
COc1cccc2c1C(=O)c1c(O)c3c(c(O)c1C2=O)C[C@@](O)(C(=O)CO)C[C@@H]3O[C@H]1C[C@H](N)[C@H](O[C@@H]2CCCCO2)[C@H](C)O1 | – | -26%
CN(C)c1ccc(N=NS(=O)(=O)O)cc1 | – | -26.5% [at 88.3 µM]
CC(C)Oc1ccc2c(=O)c(-c3ccccc3)coc2c1 | 6.15 µM (active) | –
Clc1ccccc1-c1nc(-c2ccncc2)no1 | 4.35 µM (active) | –
CC(O)=C(C#N)C(=O)Nc1ccc(C(F)(F)F)cc1 | 0.774 µM (active) | –
O[C@@H](COc1cccc2ncccc12)CN1CCN(C2c3ccccc3[C@@H]3[C@H](c4ccccc42)C3(F)F)CC1 (some centres undefined) | – | 39.1%
Cc1oncc1C(=O)Nc1ccc(C(F)(F)F)cc1 | 1.38 µM (active) | –
